Structures can show the parent of a compound that is named as a salt.
The compounds below were run against PARP1 L713F-nLuc biosensor (HCT116) (UniProt P09874) (assay: PARP1 L713F-nLuc/akaLuc ratio relative to DMSO control (biosensor stabilization) (fold change); higher = more PARP1 biosensor stabilization (target engagement / stabilizer), active = hit call of the paper). Details: stock concentration (mM; final µM = stock mM x 1): 10; 24 h;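 active = log2 fold change beyond 2 SD from the library mean after excluding viability outliers; inactive = within 2 SD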.
Chain of PARP1 L713F-nLuc biosensor (HCT116) (P09874 whole entry L713F, looked up): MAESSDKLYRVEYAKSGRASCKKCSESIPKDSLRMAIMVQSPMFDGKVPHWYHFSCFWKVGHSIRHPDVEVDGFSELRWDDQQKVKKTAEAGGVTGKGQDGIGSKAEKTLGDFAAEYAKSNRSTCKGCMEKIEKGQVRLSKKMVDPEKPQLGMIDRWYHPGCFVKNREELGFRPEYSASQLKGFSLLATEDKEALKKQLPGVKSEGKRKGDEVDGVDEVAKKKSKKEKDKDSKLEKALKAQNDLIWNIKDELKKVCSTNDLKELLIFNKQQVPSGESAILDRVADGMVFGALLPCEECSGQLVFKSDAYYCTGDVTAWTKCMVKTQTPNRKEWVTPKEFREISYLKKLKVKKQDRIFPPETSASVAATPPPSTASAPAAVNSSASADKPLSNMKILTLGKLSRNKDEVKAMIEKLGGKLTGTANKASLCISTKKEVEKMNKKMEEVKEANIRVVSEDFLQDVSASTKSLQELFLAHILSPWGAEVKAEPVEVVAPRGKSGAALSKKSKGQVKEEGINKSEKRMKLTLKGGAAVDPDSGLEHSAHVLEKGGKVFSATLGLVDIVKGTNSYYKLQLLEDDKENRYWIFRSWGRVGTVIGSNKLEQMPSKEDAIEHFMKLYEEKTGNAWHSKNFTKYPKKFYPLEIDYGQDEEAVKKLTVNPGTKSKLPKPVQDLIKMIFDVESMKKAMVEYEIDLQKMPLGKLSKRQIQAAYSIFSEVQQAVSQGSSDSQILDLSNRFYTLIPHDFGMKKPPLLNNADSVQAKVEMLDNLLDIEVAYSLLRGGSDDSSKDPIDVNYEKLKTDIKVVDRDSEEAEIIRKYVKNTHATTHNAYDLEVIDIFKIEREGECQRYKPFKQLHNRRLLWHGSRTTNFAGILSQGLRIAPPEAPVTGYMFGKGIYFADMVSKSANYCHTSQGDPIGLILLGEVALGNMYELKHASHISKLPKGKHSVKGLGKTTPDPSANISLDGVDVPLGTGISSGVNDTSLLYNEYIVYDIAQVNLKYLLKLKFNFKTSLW

| Compound | PARP1 L713F-nLuc/akaLuc ratio |
| --- | --- |
| CNC(=O)c1ccc2cc([C@@]3(O)CCn4cncc43)ccc2c1 [TAK-700 (Orteronel)] | 0.776 (inactive) |
| CCN(c1cc(-c2ccc(CN3CCOCC3)cc2)cc(C(=O)NCc2c(C)cc(C)[nH]c2=O)c1C)C1CCOCC1 [Tazemetostat (hydrobromide)] | 0.726 (inactive) |
| COc1cc(-c2cn(C)c(=O)c3cnccc23)cc(OC)c1CN1CCN(CCCCCOc2cc(-c3scnc3C)ccc2CNC(=O)[C@@H]2C[C@@H](O)CN2C(=O)[C@@H](NC(=O)C2(F)CC2)C(C)(C)C)CC1 | 0.634 (inactive) |
| CC(C)N(C[C@H]1O[C@@H](n2cnc3c(N)ncnc32)[C@H](O)[C@@H]1O)[C@H]1C[C@@H](CCc2nc3cc(C(C)(C)C)ccc3[nH]2)C1 [Pinometostat] | 0.649 (inactive) |
| Nc1c(S(=O)(=O)c2ccccc2)c2nc3ccccc3nc2n1-c1ccc(F)cc1 | 1.04 (inactive) |
| CCCc1cc(C)[nH]c(=O)c1CNC(=O)c1cc(-c2ccc(N3CCN(C)CC3)nc2)nc2c1cnn2C(C)C | 1.04 (inactive) |
| C[C@@H]1COCCN1c1cc(C2([S@](C)(=N)=O)CC2)nc(-c2cc[nH]c3nccc2-3)n1 | 1.79 (inactive) |
| O=C1COc2c(CCNCCN(C(=O)CCNCCc3ccc(Cl)c(Cl)c3)C3CCCCC3)ccc(O)c2N1 [AZ505 (ditrifluoroacetate)] | 0.634 (inactive) |
| O=c1c(O)c(-c2ccc(O)c(O)c2)oc2cc(O)c(O)c(O)c12 [Quercetagetin] | 0.792 (inactive) |
| CCN(C(=O)c1ccccc1OC)c1cc2c(cc1N1CCNC[C@H]1C)n(C)c(=O)n2C | 0.597 (inactive) |
| Nc1nc(Nc2ccc(S(N)(=O)=O)cc2)nn1C(=O)c1c(F)cccc1F | 0.483 (inactive) |
| CCN(CCO)CCCOc1ccc2c(Nc3cc(CC(=O)Nc4cccc(F)c4)[nH]n3)ncnc2c1 [Barasertib-HQPA] | 0.878 (inactive) |
| N#Cc1ccc(C(=O)N(Cc2cccs2)C2CC2)cc1 | 1.18 (inactive) |
| C/C(=N\NC(=O)c1cccc(S(=O)(=O)N2CCOCC2)c1)c1cc(Cl)ccc1O | 0.495 (inactive) |
| CCCCOc1ccc(CC(=O)NO)cc1 [Bufexamac] | 1.03 (inactive) |
| CC1(C)Oc2cc(N3CCN(C(=O)OCc4ccccc4)CC3)c([N+](=O)[O-])cc2-c2c1cnn2-c1ccc(C(=O)O)cc1 [Lin28-let-7a antagonist 1] | 0.959 (inactive) |
| O=C(O)Cn1nnc(-c2ccc(CN(CCCCOc3ccc(CN4CCCC4)cc3)CCc3ccccc3)cc2)n1 | 1.04 (inactive) |
| CCS(=O)(=O)N1CC(CC#N)(n2cc(-c3ncnc4[nH]ccc34)cn2)C1 [Baricitinib] | 0.881 (inactive) |
| Cc1cc([C@@H](C)Nc2ccccc2C(=O)O)c2nc(N3CCOCC3)cc(=O)n2c1 | 0.617 (inactive) |
| Cc1cc(-c2ccccc2)cc(C(=O)NNS(=O)(=O)c2ccccc2)c1F | 0.665 (inactive) |

| Compound | PARP1 L713F-nLuc/akaLuc ratio |
| --- | --- |
| COc1cc(Nc2ncc(F)c(Nc3ccc4c(n3)N(COP(=O)(O)O)C(=O)C(C)(C)O4)n2)cc(OC)c1OC [Fostamatinib (R788)] | 0.614 (inactive) |
| Cc1cn(CCN2CCN(c3ccccc3-c3cc(C#N)cc(C(=O)NCCCN4CCCC4)c3)CC2)c2ccccc12 | 0.612 (inactive) |
| Cc1cc(C)c(CNC(=O)c2cc(-c3ccc(CN4CCOCC4)cc3)cc3c2cnn3C2CCCC2)c(=O)[nH]1 | 1.16 (inactive) |
| Nc1ncnc2c1ncn2[C@@H]1O[C@H](C(=O)N2CCN(CC(=O)Nc3cccc4c3CNC4=O)CC2)[C@@H](O)[C@H]1O [EB-47 (dihydrochloride)] | 0.793 (inactive) |
| NC(=O)c1ccc(Oc2ccc(C(N)=O)cc2)cc1 | 1.27 (inactive) |
| COc1cccc2c1c(O)c(C(=O)N(C)c1ccc(C(F)(F)F)cc1)c(=O)n2C [Tasquinimod] | 1.12 (inactive) |
| N#Cc1c(O)c2c(-c3ccc(-c4ccccc4O)cc3)csc2[nH]c1=O | 0.692 (inactive) |
| COC(=O)c1ccc2c(c1)NC(=O)/C2=C(\Nc1ccc(N(C)C(=O)CN2CCN(C)CC2)cc1)c1ccccc1 [Nintedanib (BIBF 1120)] | 0.6 (inactive) |
| Cc1nc2sccn2c(=O)c1CCN1CCC(=C(c2ccccc2)c2ccc(F)cc2)CC1 | 1.01 (inactive) |
| CC(=O)c1c(C)cc2cccc(O)c2c1O [Nepodin] | 0.91 (inactive) |
| CC(C(=O)Nc1cccc(/N=C/c2c(O)ccc3ccccc23)c1)c1ccccc1 (centres undefined) [Salermide] | 0.605 (inactive) |
| O=C(O)c1c[nH]c2cc(Cl)c(-c3ccc(C4(O)CCC4)cc3)cc12 | 0.446 (inactive) |
| CCCC(CCC)C(=O)O [Valproic acid (sodium salt)] | 0.704 (inactive) |
| CC[C@H](NC(=O)[C@H](C)NC)C(=O)N1C[C@@H](O)C[C@H]1Cc1c(-c2[nH]c3cc(F)ccc3c2C[C@@H]2C[C@H](O)CN2C(=O)[C@H](CC)NC(=O)[C@H](C)NC)[nH]c2cc(F)ccc12 [Birinapant] | 0.946 (inactive) |
| CCS(=O)(=O)N1CC(CC#N)(n2cc(-c3ncnc4[nH]ccc34)cn2)C1 | 0.444 (inactive) |
| CCCOc1ccn2c(C(C)=O)cc(-c3cccc(OC)c3)c2c1 | 1.56 (inactive) |
| NC(=O)c1ccc[n+]([C@@H]2O[C@H](CO)[C@@H](O)[C@H]2O)c1 [Nicotinamide riboside (chloride)] | 1.17 (inactive) |
| CC1(C)C(=O)NC2=C1C(=O)C(=O)c1ccccc12 | 0.888 (inactive) |
| Cc1ccc(-c2cc(C(F)(F)F)nn2-c2ccc(S(N)(=O)=O)cc2)cc1 [Celecoxib] | 1.02 (inactive) |
